Experimental data reported in PubChem BioAssay (EPA / NIEHS).
Inconclusive results are not listed. Activity calls are given as the source filed them. The calls were made as follows, unless noted: active = hit-call score of the fitted dose curve at least 0.9, where 1 is the maximum; inactive = score below 0.9.

Key:
[1] = CCTE_Shafer_MEA_dev_LDH: CCTE's Lactate Dehydrogenase Assay for Cytotoxicity in the Neural Network Formation Assay, Shafer Lab (AID 2284068; active = hit-call score of the fitted dose curve at least 0.9, where 1 is the maximum;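 also: exposure for twelve days from plating with re-dosing on DIV 5 and 9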)
How it was run: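 Cytotoxicity companion to network-formation recordings: rat cortical neurons received compound over 12 days of development, re-dosed at DIV 5 and 9 feeds. Viability was inferred from LDH enzyme activity relative to DMSO.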

[2] = CCTE_Shafer_MEA_dev_AB: CCTE's Alamar Blue Assay for Cytotoxicity in the Neural Network Formation Assay, Shafer Lab (AID 2284083; active = hit-call score of the fitted dose curve at least 0.9, where 1 is the maximum;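 also: resazurin reduction fluorescence as viability of cultured neurons; twelve days of exposure from plating with re-dosing on DIV 5 and 9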)
How it was run: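 Fluorescent resazurin reduction serves as the viability read-out, with DMSO as negative control and baseline. Cells were primary rat cortical neurons grown on MEA plates and dosed from day 0 to day 12, treatment renewed on DIV 5 and 9.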

[3] = CCTE_Shafer_MEA_dev_mutual_information_norm: CCTE's Neural Network Formation Assay for Mutual Information Normalization, Shafer Lab (AID 2284091);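 also: mutual information between electrodes summarised as area under curve across four recording days; potency is for a decrease in mutual information relative to DMSO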
How it was run: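 Shared information across electrodes, tracked on days 5, 7, 9 and 12 of network development and collapsed as trapezoidal area under the curve. Rat cortical cultures were treated continuously from plating, with treatment renewed at feeds on DIV 5 and 9; DMSO baseline, negative-direction fit.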

[4] = CCTE_Shafer_MEA_dev_correlation_coefficient_mean: CCTE's Neural Network Formation Assay for Mean Correlation Coefficient, Shafer Lab (AID 2284093);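 also: well mean pairwise spike train correlation integrated as AUC over recording days 5 to 12; potency fitted for loss of correlation relative to DMSO vehicle wells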
How it was run: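 Read-out: well-mean correlation coefficient of spike trains between electrode pairs, collapsed over four recording days as trapezoidal area-under-the-curve. Developing rat cortical neuron networks grown on MEAs received test chemical continuously from plating.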

[5] = CCTE_Mundy_HCI_Cortical_Synap_Neur_Matur_NeuriteSpotCountPerNeuriteLength: CCTE's Synaptogenesis and Neurite Maturation Assay in rat cortical cells for Neurite Spot Count per Neurite Length, Mundy Lab (AID 2284210)
How it was run: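 Synaptophysin spots per unit neurite length, measured by automated imaging of MAP2/synaptophysin/Hoechst-stained neurons. Cultures from rat cortex received chemical at DIV 7 with media change through DIV 12; glial growth arrested by AraC at DIV 5; DMSO baseline.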

[6] = CCTE_Mundy_HCI_Cortical_Synap_Neur_Matur_BPCount: CCTE's Synaptogenesis and Neurite Maturation Assay in rat cortical cells for Branch Point Count, Mundy Lab (AID 2284211)
How it was run: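 HCI read-out of branch points from MAP2/synaptophysin/Hoechst immunofluorescence; rat cortical cultures, AraC DIV 5, dosing DIV 7, fixed DIV 12; fit in positive direction vs DMSO baseline.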

[7] = CCTE_Mundy_HCI_Cortical_NOG_NeuriteCount: CCTE's Neurite Outgrowth Assay in rat cortical cells for Neurite Count, Mundy Lab (AID 2284212);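 also: cells fixed about two days after chemical exposure began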
How it was run: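 Rat cortical primary cells; compound added 2 h post-plating, 1/10 dilution of working solution. Anti-betaIII-tubulin/AF488 ICC; ArrayScan neurite count vs DMSO.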

[8] = CCTE_Mundy_HCI_Cortical_NOG_NeuriteLength: CCTE's Neurite Outgrowth Assay in rat cortical cells for Neurite Length, Mundy Lab (AID 2284213);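 also: neurites imaged about 48 to 50 h after chemical exposure began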
How it was run: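 First, rat primary cortical cells were plated and, 2 h later, given test chemical as a 1/10 dilution. Finally, βIII-tubulin immunostaining enabled automated imaging of neurite length.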

[9] = CCTE_Mundy_HCI_Cortical_Synap_Neur_Matur_NeuriteLength: CCTE's Synaptogenesis and Neurite Maturation Assay in rat cortical cells for Neurite Length, Mundy Lab (AID 2284214)
How it was run: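 Neurite length quantified by automated high-content imaging of MAP2, synaptophysin and Hoechst staining. Rat cortical cells received chemical from DIV 7 to DIV 12 […], glial growth arrested by AraC at DIV 5; DMSO baseline.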

[10] = CCTE_Mundy_HCI_Cortical_Synap_Neur_Matur_SynapseCount: CCTE's Synaptogenesis and Neurite Maturation Assay in rat cortical cells for Synapse Count, Mundy Lab (AID 2284218)
How it was run: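 High-content imaging of synaptophysin puncta per MAP2-positive neuron (Hoechst nuclei) in rat cortical cells exposed DIV 7–12 after glial arrest with AraC at DIV 5; decrease relative to DMSO scored.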

[11] = CCTE_Mundy_HCI_hN2_NOG_NeuriteCount: CCTE's Neurite Outgrowth Assay in human hN2 cells for Neurite Count, Mundy Lab (AID 2284219; active = hit-call score of the fitted dose curve at least 0.9, where 1 is the maximum)
How it was run: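 In this morphology assay, hNP1-derived neurons received test chemical 2 h post-plating and were fixed two days later in warm paraformaldehyde/sucrose containing Hoechst 33342. Neurites, labelled by rabbit anti-βIII-tubulin (1:800) and Alexa Fluor-488 (1:500), were counted automatically.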

[12] = CCTE_Mundy_HCI_hN2_NOG_NeuriteLength: CCTE's Neurite Outgrowth Assay in human hN2 cells for Neurite Length, Mundy Lab (AID 2284220; active = hit-call score of the fitted dose curve at least 0.9, where 1 is the maximum)
How it was run: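 Plate hNP1-derived neurons, then add chemical 2 h later as a 1/10 dilution. Stain with anti-βIII-tubulin then Alexa Fluor-488 secondary, and image automatically to measure neurite length.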

[13] = CCTE_Mundy_HCI_hN2_NOG_NeuronCount: CCTE's Neurite Outgrowth Assay in human hN2 cells for Neuron Count, Mundy Lab (AID 2284221; active = hit-call score of the fitted dose curve at least 0.9, where 1 is the maximum)
How it was run: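 Read-out is the number of betaIII-tubulin-positive neurons imaged by automated high-content analysis, with DMSO as negative control.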

[14] = CCTE_Mundy_HCI_Cortical_Synap_Neur_Matur_NeuriteCount: CCTE's Synaptogenesis and Neurite Maturation Assay in rat cortical cells for Neurite Count, Mundy Lab (AID 2284222);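 also: exposure from day 7 to day 12 in vitro with readout at day 12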
How it was run: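 Chemical exposure runs DIV 7–12 in rat cortical cultures, glia suppressed by AraC at DIV 5; measurement is at DIV 12. Imaging-derived neurite counts are fitted against DMSO baseline.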

[15] = CCTE_Mundy_HCI_Cortical_Synap_Neur_Matur_CellBodySpotCount: CCTE's Synaptogenesis and Neurite Maturation Assay in rat cortical cells for Cell Body Spot Count, Mundy Lab (AID 2284223)
How it was run: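 Rat primary cortical cultures received AraC at DIV 5 to arrest glia, were dosed with chemical at DIV 7 with media change, and were fixed at DIV 12 (288.33 h). Synaptophysin puncta on MAP2-positive cell bodies per neuron were counted by high-content imaging versus DMSO.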

[16] = CCTE_Mundy_HCI_hNP1_Pro_ResponderAvgInten: CCTE's Proliferation Assay in human neuroprogenitor cells, Mundy Lab (AID 2284224; active = hit-call score of the fitted dose curve at least 0.9, where 1 is the maximum;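 also: human neural progenitor cells hNP1 derived from WA09 embryonic stem cells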)
How it was run: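 Proliferation was scored as BrdU labelling intensity in human neural progenitors derived from WA09 embryonic cells, measured 26.25 hours after chemical dosing. Activity was fitted relative to DMSO.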

[17] = CCTE_Mundy_HCI_Cortical_NOG_NeuronCount: CCTE's Neurite Outgrowth Assay in rat cortical cells for Neuron Count, Mundy Lab (AID 2284236; active = hit-call score of the fitted dose curve at least 0.9, where 1 is the maximum;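 also: neurons counted by imaging betaIII-tubulin and Hoechst stained cortical cells; cells exposed to compound for about 48 hours before fixation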)
How it was run: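 Read-out: neuron number by high-content imaging of betaIII-tubulin (Alexa Fluor-488) and Hoechst-labelled rat primary cortical cells.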

[18] = CCTE_Mundy_HCI_Cortical_NOG_BPCount: CCTE's Neurite Outgrowth Assay in rat cortical cells for Branch Point Count, Mundy Lab (AID 2284237);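 also: branch points counted about two days after chemical exposure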
How it was run: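 Measured 50.33 h after dosing, this morphology endpoint uses rat primary cortical cultures labelled for betaIII-tubulin. Branch points are quantified by high-content imaging, with DMSO as negative control and baseline.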

[19] = CCTE_Mundy_HCI_hNP1_Casp3_7: CCTE's Caspase-Glo 3/7 Assay in human neuroprogenitor cells for Apoptosis, Mundy Lab (AID 2284240)
How it was run: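 Apoptosis is scored by activated caspase-3/7 luminescence in WA09-derived neural progenitor cells, measured 26.5 h after chemical dosing. Values represent gain of signal relative to DMSO vehicle.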

[20] = CCTE_Mundy_HCI_Cortical_Synap_Neur_Matur_NeuronCount: CCTE's Synaptogenesis and Neurite Maturation Assay in rat cortical cells for Neuron Count, Mundy Lab (AID 2284242; active = hit-call score of the fitted dose curve at least 0.9, where 1 is the maximum;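 also: hits reduce neuron count versus DMSO baseline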)
How it was run: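 Neuron counts come from automated high-content imaging of Hoechst nuclei and MAP2/synaptophysin immunostaining at DIV 12, with loss of signal judged against DMSO. Cultures of rat cortical cells had glial growth arrested by AraC at DIV 5; chemical exposure began DIV 7.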

Measured: AC50

CCC[CH2][Sn]([CH2]CCC)([CH2]CCC)[O][Sn]([CH2]CCC)([CH2]CCC)[CH2]CCC
inactive: [5] | [14]
active: [1] 0.0328 µM | [2] 0.0455 µM | [3] 0.0345 µM | [4] 0.0335 µM | [6] 0.023 µM | [7] 0.0278 µM | [8] 0.0221 µM | [9] 0.0145 µM | [10] 0.022 µM | [11] 0.0478 µM | [12] 0.0436 µM | [13] 0.0319 µM | [15] 0.0311 µM | [16] 0.125 µM | [17] 0.0311 µM | [18] 0.0277 µM | [19] 0.115 µM | [20] 0.0108 µM
